Source: PubChem BioAssay
FBW7 activator: human FBW7 E3 ligase activation, primary screen; Q969H0; normalized activity (activation), % at 26.1 µM; AlphaScreen FBW7–phospho-cyclin E peptide binding, activator screen; 650,000 compounds, 0.13% hits; in the data active = normalized activity above about 1.9%;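 also: purified mutant Fbw7 with reduced substrate affinity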
GPR151 activ: activates the human receptor GPR151 | PathHunter beta-arrestin GPR151 cells, luminescence | 650,000 compounds, 1% hits | AID 1508602 | activation, % at 11.2 µM | Q8TDV0; in the data active = activation above about 4.9%
Target sequence (Q8TDV0 whole entry, looked up): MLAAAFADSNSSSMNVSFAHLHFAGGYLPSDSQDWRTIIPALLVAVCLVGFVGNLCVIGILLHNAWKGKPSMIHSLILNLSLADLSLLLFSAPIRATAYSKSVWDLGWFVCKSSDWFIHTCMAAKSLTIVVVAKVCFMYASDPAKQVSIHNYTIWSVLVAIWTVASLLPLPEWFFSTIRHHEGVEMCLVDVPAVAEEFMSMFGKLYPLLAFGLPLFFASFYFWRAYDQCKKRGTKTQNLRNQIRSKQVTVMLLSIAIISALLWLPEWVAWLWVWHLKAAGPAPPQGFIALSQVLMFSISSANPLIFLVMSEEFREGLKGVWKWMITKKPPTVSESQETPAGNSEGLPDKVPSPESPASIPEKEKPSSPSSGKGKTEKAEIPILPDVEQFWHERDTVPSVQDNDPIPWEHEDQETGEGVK
TEAD-YAP block: TEAD-YAP interaction inhibition. inhibition, % at 9.12 µM. HEK-TIYL cells, TEAD-Gal4/YAP UAS-luciferase luminescence. 640,000 compounds, 1.4% hits; in the data active = inhibition above about 32%
MITF inh: inhibitors of human MITF; inhibition, % at 2.6 µM; AID 1259374; 650,000 compounds, 0.91% hits; AlphaScreen MITF homodimerization, bead proximity signal; in the data active = inhibition above about 50%
MITF confirm: human MITF inhibition, confirmation; shares compounds with MITF inh; AlphaScreen MITF homodimerization, biotin/His-MITF beads; 4,700 compounds, 16% hits; inhibition, % at 2.6 µM; AID 1259372;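 active = inhibition above a cutoff derived from the DMSO control wells, cut at about 28% in these data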;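 also: inhibitors lower the bead chemiluminescence by keeping MITF from dimerizing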
AS interf DR: counter-screen: compounds optically interfering with AlphaScreen. 480 compounds, 6% hits. AlphaScreen optical interference counterscreen, cell-free. shares compounds with MITF inh. AID 1259373. IC50, µM; call rule not given here
AlphaScreen intf2: counter-screen: compounds optically interfering with AlphaScreen. shares compounds with MITF inh. LysRS AlphaScreen counterscreen, signal interference, triplicate. inhibition, % at 2.6 µM. 4,700 compounds, 7.6% hits. AID 1259376;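 active = inhibition above a cutoff derived from the DMSO control wells, cut at about 30% in these data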
Hits are given with their value; i = inactive; nt = no result given. The list is not random: actives were taken first. Their share in the collection is about 3.5%.

SMILES | FBW7 activator | GPR151 activ | TEAD-YAP block | MITF inh | MITF confirm | AlphaScreen intf2 | others
CCOc1ccc(N2CC(C(=O)N3CCN(C(=O)C4CC(=O)N(c5ccc(OCC)cc5)C4)CC3)CC2=O)cc1 (configuration not stated) | i | i | i | i | nt | nt
Cc1nc(NC(=O)c2cc3ccccc3o2)ccc1I | i | i | i | i | nt | nt
COCCNCCOCCOc1ccc(C)cc1[N+](=O)[O-] | i | i | i | 58 | i | i
COc1cc(C(=O)N2CCN(Cc3ccccc3C)CC2)cc(OC)c1OC | i | i | i | 60 | 38 | i | AS interf DR=i
COc1cc(/C=N/O)cc(Cl)c1OC | i | i | i | i | nt | nt
O=C(c1ccc([N+](=O)[O-])cc1)N1CCN(Cc2ccccc2Br)CC1 | i | i | i | 57.8 | i | i
CCCS(=O)(=O)N1CCN(CC(=O)c2cccs2)CC1 | i | i | i | 66.6 | i | i
CCOC(=O)c1c(NC(=O)CN2CCN(CC)CC2)sc2c1CCC2 | i | i | i | 80 | i | i
O=C(CNCCCN1CCOCC1)Nc1ccc(C(=O)N2CCCCC2)cc1 | i | i | i | 85 | i | i
CCN(O)C(=O)Nc1cccc(Cl)c1 | i | i | i | 70 | i | i
Cc1cc(Cl)c(OCCCn2cncn2)c(Br)c1 | i | i | i | i | nt | nt
COC(=O)c1ccc(N2N=C(C)/C(=C/c3ccc(-c4cccc(C(=O)O)c4)o3)C2=O)cc1 | i | i | i | i | nt | nt
Cc1nn(C2CCS(=O)(=O)C2)c(Cl)c1CNCc1ccccc1 (configuration not stated) | i | i | i | 58 | i | i
Cc1cc(C)c(C)c(OCCOCCNC(C)(C)C)c1 | i | i | i | 64 | i | i
O=C(CNC1CCCCC1)Nc1ccc(CN2CCCCC2)cc1 | i | i | i | 74.5 | i | i
CC(C)CN1CCN(Cc2cccc3nccnc23)CC1CCO (configuration not stated) | i | i | i | i | nt | nt
COc1ccc(OC(C)C(=O)Nc2ccc(C)cc2C)cc1 (configuration not stated) | i | i | i | i | nt | nt
O=S(=O)(c1cccc(S(=O)(=O)N2CCCCC2)c1)c1ccc(Cl)c(S(=O)(=O)N2CCCCC2)c1 | i | i | i | i | nt | nt
CCSc1nc(NC(C)=O)nn1C(C)=O | i | i | i | i | nt | nt
Cc1ccc(C(=O)N/C(=C/c2cccs2)C(=O)NN)cc1 | i | i | i | i | nt | nt
OCCN(Cc1ccccc1)Cc1ccc(C(F)(F)F)cc1 | i | i | i | 52.3 | i | i
CN(Cc1ccccc1)Cc1ccccn1 | i | i | i | 54.1 | i | i
CCCNC(=O)c1cccc(-c2cccc(N)c2)n1 | i | i | i | i | nt | nt
O=C(/C=C/c1cccs1)N1CCC(Cn2cnc3ccccc32)CC1 | i | i | i | 65 | i | i
COc1cccc(C(=O)NCCc2c(C)[nH]c3ccccc23)c1 | i | i | i | i | nt | nt
SMILES | FBW7 activator | GPR151 activ | TEAD-YAP block | MITF inh | MITF confirm | AlphaScreen intf2 | others
C=CCNC(=O)Cn1nc(-c2ccccc2OC)ccc1=O | i | i | i | 72 | i | i
CCc1ccc(CN2CCN(S(=O)(=O)c3ccc(C)cc3)CC2)cc1 | i | i | i | 58 | i | i
CCOC(=O)c1c(NC(=O)c2ccccc2F)sc(C(=O)Nc2cc(C)ccc2C)c1C | i | i | i | i | nt | nt
CCOC(=O)CNc1c(-c2ccc(O)cc2)nc2cnccn12 | i | i | i | i | nt | nt
COc1nc(NCCN2CCOCC2)nc(OC)n1 | i | i | i | i | nt | nt
C/C=C/c1ccc(OCCOCCN(C)C)c(OC)c1 | i | i | i | 69.8 | i | i
O=C1NC(=O)C(CCCc2ccccc2)(C2CCN(C(=O)Cc3cccc(F)c3)CC2)N1 (configuration not stated) | i | i | i | 51 | i | i
O=C(C1CCCN(Cc2nc(COc3ccccc3)no2)C1)N1CCOCC1 (configuration not stated) | i | i | i | i | nt | nt
Cc1ccc(Cn2nnc3c(=O)[nH]c(C4CCCN(C(=O)C(C)(C)C)C4)nc32)cc1 (configuration not stated) | i | i | i | 67 | i | i
CCOc1ccc(NC(=O)CSC2=C(C#N)C(c3ccco3)C(C(=O)Nc3ccccc3C)=C(C)N2)cc1 (configuration not stated) | i | i | i | 63 | i | i
COc1ccc(C[C@@H]2NC(=O)[C@H]3CN(C(=O)c4cc(F)cc(F)c4)CCN3C2=O)cc1 | i | i | i | i | nt | nt
Cc1cccc(C2C(C#N)=C(N)Oc3n[nH]c(-c4ccc5c(c4)OCO5)c32)c1 (configuration not stated) | i | i | i | i | nt | nt
CC(=O)NCCCc1nc2cc3sc(CCCNC(C)=O)nc3cc2s1 | i | i | i | i | nt | nt
N#Cc1ccccc1NC(=O)c1ccc(S(=O)(=O)N2CCOCC2)cc1 | i | i | i | 54.6 | i | i
COc1cc(OC)c(OC)cc1CN1CCN(Cc2cc(OC)c3c(c2)OCO3)CC1 | i | i | i | 59 | i | i
CCCCN(CC)CCCNC(=O)Cn1nc(-c2ccccc2)ccc1=O | i | i | i | i | nt | nt
Cc1cccc(-c2noc(CCC(=O)N(C)C)n2)c1 | i | i | i | i | nt | nt
Nc1cc2c(S(=O)(=O)O)cc(S(=O)(=O)O)cc2cc1S(=O)(=O)O | i | i | i | 52 | 35 | i | AS interf DR=i
CC(=O)Oc1ccc2c(=O)c(-c3cc4ccccc4o3)coc2c1 | i | i | i | i | nt | nt
CCn1c2ccccc2c2cc(CN(C)CCc3ccccn3)ccc21 | i | i | i | 74 | i | i
COc1ccc(CCNCCN2CCOCC2)cc1 | i | i | i | 84 | i | i
O=C(Nc1ccc(N2CCOCC2)cc1)c1cccc(Nc2ccncn2)n1 | i | i | i | 58 | 81 | i | AS interf DR=i
C1=CC2CC1CC2CN1CCN(Cc2ccc3c(c2)OCO3)CC1 (configuration not stated) | i | i | i | 57.7 | i | i
c1csc(C2=NNC(c3ccncc3)=Nc3ccccc32)c1 | i | i | i | 71.0 | i | i
c1ccc(CCCN2CCN(C3C4CC5CC(C4)CC3C5)CC2)cc1 (configuration not stated) | i | i | i | 69.8 | i | i
SMILES | FBW7 activator | GPR151 activ | TEAD-YAP block | MITF inh | MITF confirm | AlphaScreen intf2 | others
COc1ccc(OC)c(CN2CCN(CCCc3ccccc3)CC2)c1 | i | i | i | 65.7 | i | i
Cc1ccc(C(=O)Oc2coc(CSc3nc(C)cc(C)n3)cc2=O)cc1 | i | i | i | 55 | i | i
Cc1ccccc1NC(=O)c1cnn2ccccc12 | i | i | i | i | nt | nt
CCOc1ccccc1OCCN1CCN(c2ccccc2OC)CC1 | i | i | i | 89 | i | i
O=C(N/N=C/c1ccc(Cl)cc1)c1n[nH]c2c1CCCC2 | i | i | i | i | nt | nt
c1ccc(Oc2ccc(-c3cnn4c(N5CCOCC5)ccnc34)cc2)cc1 | i | i | i | i | nt | nt
CC/C=C\C[C@H]1O[C@H]1C/C=C\C/C=C\C/C=C\CCCC(=O)O | nt | i | nt | i | nt | nt
CCOc1ccccc1CN1C(=O)C2C(C(=O)Nc3ccc(Cl)cc3)C3C=CC2(O3)C1C(=O)NC1CCCCC1 (configuration not stated) | i | i | i | i | nt | nt
